PfHsp90 set2: reduces growth (ATP signal) of yeast expressing P. falciparum Hsp90 | S. cerevisiae expressing PfHsp90, BacTiter-Glo ATP, 48 h; yeast lacking PDR1 and PDR3 efflux regulators | inhibition, % at 9.4 µM | 310,000 tested, 0.32% active;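 active = every replicate shows inhibition above about 80%, whatever the replicate mean, limit read from the data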;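 also: 0% = DMSO neutral controls and 100% = 20 µM radicicol positive controls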
tim10-1 inh: tim10-1 yeast growth inhibition; S. cerevisiae tim10-1 ts strain growth, BacTiter-Glo, 24 h; inhibition, % at 20 µM; 330,000 tested, 2.2% active; AID 463190;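 active = inhibition of at least 40%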;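 also: mutant grown at 25 °C; 0% = DMSO wells with yeast and 100% = wells holding no yeast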
NLRP3 yeast inh: inhibitors of NALP3 inflammasome in yeast; 330,000 tested, 0.39% active; Yeast reconstituted NLRP3/ASC/caspase-1, beta-gal luminescence, 24 h; inhibition, % at 10 µM;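 active = inhibition of 50% or more; inactive = inhibition below 50%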;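 also: plate controls were induced DMSO wells for no effect and uninduced yeast grown without galactose for full effect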
TIM10 inh: growth inhibitors of TIM10 yeast strain; 330,000 tested, 1.4% active; S. cerevisiae TIM10 strain growth, BacTiter-Glo luminescence, 24 h; inhibition, % at 10 µM;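 active = inhibition of 40% or more at the single tested concentration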;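 also: wild-type TIM10 isogenic control strain grown at permissive 25 °C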
tim23-1 inh: growth inhibitors of tim23-1 mutant yeast. S. cerevisiae tim23-1 growth, BacTiter-Glo luminescence, 24 h. inhibition, % at 20 µM. 330,000 tested, 1.3% active;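 active = growth inhibition of the mutant yeast at or above 50%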;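 also: temperature-sensitive mutant grown at 25 °C; plate controls were DMSO-treated mutant yeast for no effect and medium wells lacking yeast for full effect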
SKKanGAS inh: inhibitors of SKKanGAS S. pyogenes growth in kanamycin (SK-promoter or general growth effect). AID 1662. BacTiter-Glo, 6 h. 300,000 tested, 1.3% active. inhibition, % at 7.5 µM;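 active = mean replicate score, as percent of positive control median, at least 50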;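 also: strain carries kanamycin resistance gene driven by streptokinase promoter and grows in 40 µg/ml kanamycin; loss of luminescence reflects streptokinase promoter inhibition or plain growth inhibition; 0% = median of DMSO wells and 100% = positive control at its reference dose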
tim10-1 conf: confirmation of tim10-1 mutant yeast growth inhibitors. shares compounds with tim10-1 inh. S. cerevisiae tim10-1 ts strain growth, BacTiter-Glo, 24 h. inhibition, % at 20 µM. 7,400 tested, 56% active;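 active = inhibition of yeast growth at or above a set limit in either of two repeat tests at 20 µM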;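 also: tim10-1 mutant grown at permissive 25 °C to find synthetic lethal compounds; 0% = DMSO yeast wells and 100% = medium wells without yeast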
TIM10 conf: confirmation of TIM10 yeast growth inhibitors; 4,600 tested, 63% active; S. cerevisiae tim10 strain growth, BacTiter-Glo luminescence, 24 h; inhibition, % at 10 µM; shares compounds with TIM10 inh;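 active = inhibition of yeast growth at or above a set limit in either of two replicates at 10 µM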;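 also: this counterscreen used the strain with wild-type TIM10; 0% = yeast with DMSO and 100% = medium wells lacking yeast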
tim23-1 confirm: confirmation of tim23-1 mutant yeast growth inhibitors; shares compounds with tim23-1 inh; S. cerevisiae tim23-1 growth, BacTiter-Glo luminescence, 24 h; inhibition, % at 20 µM; 4,400 tested, 83% active; AID 463218;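 active = inhibition above about 39% in either of two replicate wells at 20 µM, limit read from the data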;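 also: temperature-sensitive tim23-1 mutant grown at 25 °C; 0% = DMSO wells with yeast and 100% = medium wells without yeast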
* hit, by the source's call; / = not tested or not shown; + = active, no number. Only some compounds are listed: those with a hit (about 4.5% of all), similar ones and a draw of the others.

SMILES	PfHsp90 set2	tim10-1 inh	NLRP3 yeast inh	TIM10 inh	tim23-1 inh	SKKanGAS inh	tim10-1 conf	tim23-1 confirm	others
Cc1ccc(NCc2nnc(SCC(N)=O)o2)c(C)c1	/	1	4	8	13	-6	/	/
O=C(O)CNC(=O)c1ccc(Oc2c(F)c(F)c(Oc3ccc(C(=O)NCC(=O)O)cc3)c(F)c2F)cc1	5	-12	9	-10	9	1	/	/
Cc1ccc(S(=O)(=O)N2CCN(C(=O)c3ccc([N+](=O)[O-])cc3)C2)cc1	-16	19	8	1	-1	-8	/	/
Cc1cc(C(=O)NNC(=O)/C=C/c2ccco2)c(C)o1	4	6	10	4	10	/	/	/
CCCOc1ccccc1/C=C(\C#N)C(=O)Nc1cccc(C)n1	-12	49*	9	37	56*	-2	45*	57*
COc1ccc(-c2cc(N)n(S(=O)(=O)c3c(F)c(F)c(F)c(F)c3F)n2)cc1OC	-11	68*	-29	75*	70*	29	75*	-23	TIM10 conf=74*
O=C(C=Cc1ccc(Cl)s1)c1ccc(Cl)s1	-11	/	/	/	/	/	/	/
COc1cc(/C=N/O)cc(Br)c1OC	7	8	8	-24	8	0	/	/
Cc1ccc(C2=NNC(=Nc3ccc(F)cc3)SC2)cc1	-56	/	/	/	/	/	/	/
O=c1cc(-c2ccccc2)cc(-c2ccccc2)n1O	+	47*	5	17	80*	9	28	68*
N/C(Cc1ccc([N+](=O)[O-])cc1)=N\OC(=O)CC1CCCCC1	8	65*	31	86*	79*	0	64*	83*	TIM10 conf=92*
O=C(CSc1nccc(=O)[nH]1)Nc1ccc(N2CCOCC2)cc1	10	-4	-1	10	0	2	/	/
O=C(Cc1ccccc1Cl)Nc1cccc(S(=O)(=O)N2CCCCCC2)c1	0	16	20	5	30	/	/	/
COc1cccc(CN2CCNC(=O)C2CC(=O)N(C)CCc2ccccn2)c1OC (centres undefined)	/	17	6	9	9	5	/	/
C/C(=N\NC(=O)c1ccc(CN2CCc3ccccc3C2)cc1)c1ccccc1O	21	47*	14	45*	74*	25	29	79*	TIM10 conf=48*
O=C(NCC1CCCO1)C1CCN(S(=O)(=O)N2CCCC2)CC1 (centres undefined)	4	-2	-8	-10	-1	-3	/	/
COc1ccc(O)c(C(=O)c2cnn(S(=O)(=O)c3ccc(C)cc3)c2)c1	-7	54*	32	26	52*	/	35*	52*
O=C(Nc1cccc(F)c1)c1ccc(S(=O)(=O)N2CCCCC2)cc1	0	0	35	8	16	-3	/	/
N#C/C(=C\c1c(Cl)cccc1Cl)c1nc2ccccc2o1	-45	73*	-5	40*	62*	2	75*	74*	TIM10 conf=-15
CC1CC(C)CN(C(=O)CSc2nnc3ccccn23)C1 (centres undefined)	10	-12	-14	2	-6	/	/	/
Cc1cc(C)nc(SCC(=O)c2ccc(F)cc2)n1	-13	1	14	12	19	-4	/	/
O=C(NC(=S)Nc1cccc(F)c1)c1cccc([N+](=O)[O-])c1	-8	49*	28	6	54*	-2	3	52*
COc1ccc(N2C(=O)c3ccccc3C(C)(C)C2=O)cc1	-7	23	15	27	45	3	/	/
CCCC(=O)Nc1ccc(Sc2ccc([N+](=O)[O-])cc2)cc1	4	42*	30	55*	51*	-7	25	43*	TIM10 conf=41*
Cc1cccc(C)c1NC(=O)C1CCCN1S(=O)(=O)c1ccc2c(c1)n(C)c(=O)c(=O)n2C (centres undefined)	10	-14	16	-5	-9	-3	/	/
O=C(Nc1ccc(F)cc1)c1ccc2c(=O)n3c(nc2c1)CCCCC3	28	-9	29	11	14	-2	/	/

From PubChem
